# The list is not random: actives were taken first. Their share in the collection is about 1.6%.
# p53ts 39C tox: kills p53ts cells at the nonpermissive temperature. Potency, µM (titrated, usually from 46.1 µM), hits mostly cytotoxic. H1299-p53A138V viability at 39C, ATP luminescence, 24 h. actives 1.5% (n = 130,000); also: nearly all actives have a fitted effect of over 55% in size
# HBB splicing: alters splicing of the hemoglobin beta chain. HBB splicing reporter cell assay, activation; EGFP reporter with mutant IVS2-654 intron; response scale: normalised to 500 nM splice-correcting PNA. Potency, µM (top dose mostly 46.1 µM), actives largely listed as activators. actives 0.06% (n = 65,000). AID 925
#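 HeLa cells stably expressing EGFP interrupted by mutant beta-globin intron 2 (IVS2-654), 500/well in 2% FCS. Treated with compound for 2 days at 37C. Splicing correction scored as total well GFP intensity (488 nm excitation, 500-520 nm emission); 500 nM antisense PNA served as control.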
# GFP derepression: epigenetic modulators derepressing GFP locus in mouse cells; mouse C127i GFP locus derepression, cytometry, 30 h; Potency, µM (series often up to 46.1 µM); actives 0.09% (n = 68,000)
#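 Read-out is the number of GFP-positive cells, scored as fluorescent objects 20 to 120 um wide, reflecting derepression of a silenced CMV-GFP reporter in murine C127i cells after 30 h compound exposure at 37 C.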
# Imprint erasure: inducers of genomic imprint erasure in mouse ES cells | mouse ES Peg3-LacZ reporter, beta-gal luminescence, 40 h | Potency, µM (top dose mostly 60.7 µM), usual class: activators | actives 0.02% (n = 110,000) | AID 1948
#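 Gelatin-coated wells received 300 freshly trypsinized female ES cells with a Peg3LacZ-Neo reporter on the maternal allele, then incubated 40 hours at 37C. BetaGlo was added for 5 minutes at room temperature before a single luminescence read.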
# UbGFP stabilizer: proteasome inhibitors stabilizing ubiquitin-GFP reporter | Ubiquitin-GFP reporter cells, proteasome inhibition, GFP fluorescence; response scale: untreated = 0%, 10 µM MG-132 = 100% | Potency, µM (series often up to 45.9 µM), actives largely listed as activators | 67,000 tested, under 10 active | AID 526; active = well fitted activation curve with a large enough effect, not every such curve was filed as active; inconclusive = small, poorly fitted or top-dose-only effect, or another doubt; inactive = no such curve, though single readings can be large or run the other way
#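 Reporter cells (U2OS, ubiquitin-G76V-GFP fusion) are plated overnight, then treated 4 hr at 37 °C with compound titrations from 46 uM down to 2.9 nM. Activity is scaled against untreated cells and 10 uM MG-132.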
# p53ts 32C kill: cytotoxicity in p53ts cells at permissive temperature. actives 0.93% (n = 130,000). AID 924. H1299-p53A138V at 32C, ATP luminescence viability, 24 h. Potency, µM (highest dose often 46.1 µM), actives largely listed as cytotoxic; also: nearly all actives have a fitted effect of over 55% in size
#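 Cells: H1299 p53ts (A138V), 600/well, pre-incubated 16–30 h at 37C. Cpd up to 46 uM, 24 h, 32C. Readout: ATPlite luminescence, 20 min RT. Normalization: DMSO vs tamoxifen 100 uM. AC50 by Hill equation.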
# Hits are given with their value; – = inactive; ? = inconclusive; · = no result given; [ ] = dose if it differs, or a comment. Unless noted, calls follow the shape of the dose curve; as a rule, active = well fitted curve in the direction sought with a large enough effect; inconclusive = small, poorly fitted or top-dose-only effect, or another doubt; inactive = no such curve, though single readings can be large; an effect the other way counts as inactive or inconclusive.
SMILES,p53ts 39C tox,HBB splicing,GFP derepression,Imprint erasure,UbGFP stabilizer,p53ts 32C kill
Cc1nc(N2CCCC2)ncc1C(=O)N1CCN(c2ccc(Cl)cc2)CC1,–,·,·,–[10.9 µM],·,–
Cc1ccc(-c2noc(-c3ccc(N4CCC(C)CC4)c([N+](=O)[O-])c3)n2)cc1,–,·,·,–[10.9 µM],·,–
N#C/C(=C/c1ccc(N2CCOCC2)o1)c1nc2ccccc2[nH]1,?,·,·,·,·,16µM
COc1cc(NC(=O)CCc2c(C)nn(-c3ccc(N4CCCCC4)nn3)c2C)cc(OC)c1OC,?,·,·,–[10.9 µM],·,?
CCC(C(=O)NC1CCCCC1)n1c(SCc2cccc(C)c2)nc2ccncc21 (stereo not given),10µM,·,·,–[10.9 µM],·,13µM
Cc1ccc(S(=O)(=O)Cc2ccc(C(=O)N3CCN(c4cc(C)ccc4C)CC3)o2)cc1,–,–[1.84 µM],–,–,–,–
CCCNC(=O)NC(=O)CSc1nc2ccccc2n1CC(C)C,–,–,–,–,–,–
Cc1cc2nc(-c3ccc(NC(=O)C(C)C)cc3)oc2cc1C,–,–[9.22 µM],–,–,–,–
[O-][N+]1=c2ccc(Nc3ccccc3)cc2=NC12CCCCC2,20µM,–[0.369 µM],–,–,·,5µM
S=C1NCCOCCOCCOCCNC(=S)NCCOCCOCCOCCN1,–,·,·,·,·,–
Cc1cc(C(=O)NC2=NCCS2)cs1,?,–,–,–,–,?
CCNC(=O)c1ccc(NC(=O)N2CCCCc3ccccc32)cc1,–,·,·,–[10.9 µM],·,–
Oc1c(CN2CCc3ccccc3C2)cc(Cl)c2cccnc12,3.98µM,–,·,–,–,12.6µM
Cc1ccc(CNC(=O)c2c3c(nc4ccccc24)C(=O)N(C2CCCCC2)C3)cc1,–,·,·,–[10.9 µM],·,–
COCCOC(=O)c1[nH]c2c(c1C)C(=O)C(C(=O)OC)C(C)C2 (stereo not given),10µM,–,–,–,–,15.8µM
Cc1cccc(-n2nc3c(c2NC(=O)c2ccco2)CSC3)c1C,–,–[0.369 µM],–,–,–,–
Cc1ccc2nc(-c3cccc(NC(=O)c4ccc5c(c4)OCCO5)c3)oc2c1,?,·,–,–,–,?
Cc1cc2c(cc3c(SCc4ccc(Cl)cc4)nnc(C)n32)o1,10µM,·,·,–[10.9 µM],·,–
O=C(Nc1ccccn1)c1cc2ccccc2o1,5µM,·,·,·,·,4.5µM
COc1ccccc1N1CCN(c2ncnc3c2cnn3-c2cc(Cl)ccc2C)CC1,12.6µM,·,·,–[10.9 µM],·,?
COc1ccc(-c2cc(=O)c3ccccc3[nH]2)cc1,·,·,·,–,·,·
O=C(Nc1ccc(Cl)c(C(F)(F)F)c1)C1CCCN(S(=O)(=O)c2cnc[nH]2)C1 (stereo not given),–,–,–,–,–,–
O=C(NC1=NCCS1)c1cc2ccccc2o1,5µM,–[0.0738 µM],–,–,–[9.17 µM],5µM
CC(C)N=C(NC#N)SCC(=O)NC(C)(C)C,–,–,–,–,–,–
O=C1CC(c2ccccc2)Cc2nc(NCc3ccco3)ncc21 (stereo not given),7.9µM,–,–,–,–,6.3µM
SMILES,p53ts 39C tox,HBB splicing,GFP derepression,Imprint erasure,UbGFP stabilizer,p53ts 32C kill
O=C(NCc1noc2ccccc12)N1CCN(c2ccccc2F)CC1,–,·,·,–[10.9 µM],·,–
CCCCCSc1nc2sc3c(c2c(=O)n1-c1ccccc1)CCN(C(C)=O)C3,13µM,·,·,–[10.9 µM],·,?
CC1Cc2ccccc2N1CC(=O)NCc1ccc2c(c1)OCO2 (stereo not given),–,·,·,·,·,·
CC(C)c1ccc(-c2noc(SCC(=O)N3CCN(c4ccccc4F)CC3)n2)cc1,6.31µM,·,·,–[10.9 µM],·,?
COc1cccc(CNC(=O)C2CCCN(S(=O)(=O)c3ccc4c(ccn4C)c3)C2)c1OC (stereo not given),–,·,·,–[10.9 µM],·,–
CN(C)C(=O)c1ccc(-c2nc(-n3ccnc3)c3ccccc3n2)cc1,10µM,–,–[9.22 µM],–,–,7.94µM
O=C(Nc1ccc(Cl)cn1)c1cc2ccccc2o1,?,–,–,–,–,13µM
O=S(=O)(NCc1cccs1)c1cccc2cccnc12,–,–,–,–,–,–
COc1ccc(C2c3cc(OC)c(OC)cc3CC(=O)N2c2ccc(C)c(F)c2)cc1 (stereo not given),–,·,·,–[10.9 µM],·,–
O=C(NCCCN1CCN(c2ccccc2F)CC1)c1nnc(Cc2ccc(Cl)cc2Cl)o1,?,·,·,–[10.9 µM],·,–
Cc1ccccc1-c1nc(N2CCNCC2)c2ccccc2n1,–,–,–[9.22 µM],–,–,–
Cc1cccc(C(=O)Nc2sc3c(c2C(=O)O)CCCC3)c1,13µM,·,·,–[10.9 µM],·,?
CCOC(=O)c1cnc2ccc(C)cc2c1Nc1ccc(N(CC)CC)cc1,13µM,·,·,–[10.9 µM],·,–
O=C(CSc1oc(-c2ccccc2)nc1S(=O)(=O)c1ccc(Cl)cc1)c1ccccc1,–,·,·,–[10.9 µM],·,–
Cn1c(CNc2ccc(Cl)cc2)nc2ccccc21,?,–,–,–,–,?
COc1ccc(N2C(=NC(C)=O)SC3CS(=O)(=O)CC32)cc1OC (stereo not given),–,–,–,–,–,–
CCN(CC)CCNC(=O)Nc1ccc2c(c1)N(Cc1ccccc1)C(=O)c1ccccc1S2,20µM,·,·,–[10.9 µM],·,–
CC1(C)Cc2c(sc(NC(=O)c3ccco3)c2C#N)CO1,12.6µM,·,–,–,–,10µM
CC(=O)c1nc2ccccc2n1S(=O)(=O)c1ccc(C)cc1,–,–,–,–,–,–
Cc1cccc(C(=O)Nc2sc3c(c2C(=O)Nc2ccccc2)CCC3)c1,–,·,·,–[10.9 µM],·,–
Cc1ccc(C(=O)Nc2onc3c2CCCC3)cc1,6.3µM,·,·,–[10.9 µM],·,4µM
COC(=O)c1ccc(Cn2c(SCc3cccc(C)c3)nc3ccncc32)cc1,?,·,·,–[10.9 µM],·,25µM
CCOC(=O)c1cnc2ccc(C(=O)OC)cc2c1Nc1ccc(N2CCOCC2)cc1,13µM,·,·,–[10.9 µM],·,?
CC(C)C(c1nnnn1C1CCCCC1)N1CCOCC1 (stereo not given),–,–,–,–,–,–
CCn1cc(SCC(=O)NCc2ccc3c(c2)OCO3)c2ccccc21,5µM,–,·,–,–,5µM
SMILES,p53ts 39C tox,HBB splicing,GFP derepression,Imprint erasure,UbGFP stabilizer,p53ts 32C kill
COCCn1c(C)cc(C(=O)CSc2nnc(C)s2)c1C,12.6µM,–,–,–,–,12.6µM
Cc1csc(C(C#N)C(=O)c2cc3ccccc3o2)n1 (stereo not given),5µM,–,–,–,–,5µM
Cc1ccc(-n2ncc3c(N4CCCCC4)ncnc32)cc1,1.58µM,·,·,–[10.9 µM],·,1.58µM
O=C(COC(=O)c1ccc(N2CCCC2=O)cc1)NCc1ccco1,–,–,–,–,–,–
COc1ccc(-n2c(=O)c3ccc(C(=O)NCc4ccc(C)cc4)cc3n(CC(=O)Nc3ccc(F)cc3)c2=O)cc1,10µM,·,·,–[10.9 µM],·,–
CCOC(=O)c1cnc2ccc(Cl)cc2c1Nc1ccc(N2CCOCC2)cc1,–,·,·,–[10.9 µM],·,–
CCCCCCCCNC(C)C(O)c1ccc(SC(C)C)cc1 (stereo not given),20µM,·,–,–,·,?

# Compound activity as filed in PubChem.
